CRE-bla Fsk = Cell signaling CRE-BLA (Fsk stim). CHO CRE-bla reporter (cAMP response element driving beta-lactamase), forskolin EC10, beta-lactamase ratio. Potency, µM (titrated, usually from 38.2 µM), for the others: at the top dose activity change, negative = inhibition, hits mostly activators. 2.5% of 71,000 active; active = well fitted activation curve with a large enough effect in the signal ratio, with a control signal flat, not every such curve was filed as active; inconclusive = small, poorly fitted or top-dose-only effect, or effect the other way, or a change in a side signal; the % refers to the signal ratio; note: % of control where 0% means no effect
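Modulation of forskolin signalling: compounds in titration series added with EC10 NKH 477 to CHO cells carrying a CRE-driven beta-lactamase reporter, 3 h, 37C. CCF4 FRET ratio (460/530 nm, ex 405 nm) gives %activity and AC50.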
15-hLO-2 inh = qHTS Assay for Inhibitors of 15-hLO-2 (15-human lipoxygenase 2) | Polyunsaturated fatty acid lipoxygenase ALOX15B (Homo sapiens), O15296 | purified 15hLO-2, xylenol orange hydroperoxide absorbance | Potency, µM (series often up to 57.1 µM), for inactives: at the highest dose activity change, negative = inhibition, most hits filed as inhibitors | 0.56% of 110,000 active | AID 881, 2007; note: % is set by controls: 0 for no effect and ±100 for the full control effect; nearly all actives have a fitted effect of over 60% in size
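Purified human 15hLO-2 (50 nM) preincubated 15 min with compound, then 45 uM arachidonic acid for 90 min at RT in 25 mM Hepes pH 7.5, 0.01% Triton X-100. Hydroperoxide detected by Fe-xylenol orange; 573/405 nm absorbance ratio.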
ALOX15 inhib = qHTS Assay for Inhibitors of 15-hLO (15-human lipoxygenase); Polyunsaturated fatty acid lipoxygenase ALOX15 (Homo sapiens), P16050; purified 15hLO-1, xylenol orange hydroperoxide absorbance; Potency, µM (series often up to 57.1 µM), inactives show top-dose activity change, negative = inhibition, most hits filed as inhibitors; 1.4% of 74,000 active; AID 887, 2007; note: % is set by controls: 0 for no effect and ±100 for the full control effect; nearly all actives have a fitted effect of over 55% in size
Target sequence (P16050 whole entry, looked up): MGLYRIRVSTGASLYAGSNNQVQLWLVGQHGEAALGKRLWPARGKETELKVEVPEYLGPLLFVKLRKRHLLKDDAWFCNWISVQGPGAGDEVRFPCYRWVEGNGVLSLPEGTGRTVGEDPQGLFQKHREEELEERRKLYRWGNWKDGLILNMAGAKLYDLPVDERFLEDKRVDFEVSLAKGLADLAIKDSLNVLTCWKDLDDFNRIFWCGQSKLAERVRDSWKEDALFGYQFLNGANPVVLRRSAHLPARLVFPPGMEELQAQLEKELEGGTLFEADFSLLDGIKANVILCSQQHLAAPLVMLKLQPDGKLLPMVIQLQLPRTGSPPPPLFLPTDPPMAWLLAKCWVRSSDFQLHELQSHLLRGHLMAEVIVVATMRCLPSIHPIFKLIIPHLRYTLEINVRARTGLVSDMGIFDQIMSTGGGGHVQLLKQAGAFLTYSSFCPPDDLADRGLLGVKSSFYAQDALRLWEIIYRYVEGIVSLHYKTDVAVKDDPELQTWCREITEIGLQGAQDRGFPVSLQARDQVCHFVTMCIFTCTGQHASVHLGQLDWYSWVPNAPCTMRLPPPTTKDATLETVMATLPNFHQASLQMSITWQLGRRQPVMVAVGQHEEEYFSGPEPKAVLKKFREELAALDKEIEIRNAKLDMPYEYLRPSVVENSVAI
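Purified human 15hLO-1 (40 nM) in 25 mM Hepes pH 7.5, 0.01% Triton X-100, preincubated 15 min RT with compound, then 50 uM arachidonic acid for 6 min. Hydroperoxide read by ferrous/xylenol orange, 30 min; 573/405 nm absorbance ratio gave progress.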
ERK AVP block = qHTS Assay for Inhibitors of the ERK Signaling Pathway using a Homogeneous Screening Assay | HEK293-V1b, vasopressin-stimulated pERK AlphaScreen | Potency, µM (highest dose often 57.5 µM), inactives show top-dose activity, negative = inhibition, most hits filed as inhibitors | 0.99% of 72,000 active; note: % is set by controls: 0 for no effect and ±100 for the full control effect; nearly all actives have a fitted effect of over 55% in size
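Phosphorylated ERK1/2 detected via AlphaScreen bead proximity in lysates of V1b-expressing HEK293 cells given 25 nM vasopressin for 5 min after 30 min compound exposure (37 °C). AC50 from Hill equation; basal DMSO 0%, vasopressin 100%.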
* marks the source's active call; other numbers are inactive results; ? = inconclusive; nt = not tested or not shown; ! = a repeat was not active; [ ] = another dose, or the depositor's remark. A selection: hits, their analogues and other compounds. The true share with any hit is near 3.2%. Unless noted, calls come from the whole dose curve; as a rule, active = well fitted inhibition curve with a large enough effect; inconclusive = small, poorly fitted or top-dose-only effect; inactive = no such curve, though single readings can be large or run the other way. Potency is the fitted concentration of half-maximal effect.

SMILES	CRE-bla Fsk	15-hLO-2 inh	ALOX15 inhib	ERK AVP block
CN1CCN(c2nc3c(c(=O)n(C)c(=O)n3C)n2C)CC1	9.0%[7.6 µM]	-6.6%[11.4 µM]	-1.4%[11.4 µM]	3.4%[11.5 µM]
O=C(CC(=O)N1CCN(c2ccccn2)CC1)Nc1ccc2nc3n(c(=O)c2c1)CCCCC3	7.94µM*	-1.0%	-13.8%	-15.2%
C[C@](O)(C(=O)Nc1ccc(S(=O)(=O)c2ccccc2)cc1)C(F)(F)F	-1.1%	5.2%	2.2%[25.6 µM]	1.4%
CCOC(=O)Cc1nnc(NC(=O)CSc2nnc3c4ccccc4n(C(C)C)c3n2)s1	10µM*	17.8%[2.29 µM]	-19.7%	-4.2%
COc1cc([C@H]2Oc3cc([C@H]4Oc5cc(O)cc(O)c5C(=O)[C@@H]4O)ccc3O[C@@H]2CO)ccc1O	-16.1%	-20.8%	?	20.5%
O=C(NCCCCN1CCCC1)c1ccc(-n2c(=O)c(=O)[nH]c3ccccc32)cc1	nt	nt	-0.8%	nt
O=C(O)CCc1c2ccc(=O)c(O)c-2oc2c(O)c(O)ccc12	-6.5%[7.6 µM]	?	3.16µM*	-22.3%[11.5 µM]
COc1ccccc1NC(=O)CSc1ncn[nH]1	-1.3%	-5.6%	-0.5%	10.8%
Oc1ccc2c(c1)OC(c1ccc(O)c(O)c1)C(O)C2 (configuration not stated)	nt	?	12.6µM*	?
COC(=O)NC(c1cccc(C)c1)[C@]1(C(C)=O)CCOC1=O (some centres not stated)	nt	nt	12.5%[11.4 µM]	21.1%[11.5 µM]
CN(C)CCCn1cc(C2=C(c3c[nH]c4ccccc34)C(=O)NC2=O)c2ccccc21	?	9.6%	-7.3%[25.6 µM]	0.794µM*
CCC(c1nnnn1Cc1ccco1)N(CCc1ccccc1)Cc1cc2cc(C)ccc2[nH]c1=O (configuration not stated)	-2.2%	-0.1%	15.8µM*	3.5%
COc1ccccc1-c1cncnc1N1CCN(C)CC1	-3.4%	-11.2%	?	8.6%
C[C@H]1[C@H](NC(=O)/C(=N/OC(C)(C)C(=O)O)c2csc(N)n2)C(=O)N1S(=O)(=O)O (stereo in doubt)	0.4%[17.1 µM]	0.2%[25.6 µM]	5.2%[25.6 µM]	-0.6%[25.7 µM]
CSc1nc(N)nc(SC2C=CCCC2)c1C#N (configuration not stated)	12.6µM*	-1.6%	-7.8%	-11.0%
COc1ccc(OC)c(Nc2cc(C)nc3ccccc23)c1	8.8%	24.9%	0.5%	-7.9%
CCOC(=O)c1nn(-c2ccccc2)c(C#N)c1NC(=O)c1nn(CC)cc1Br	1.58µM*	-10.4%	-1.6%	-10.9%
O=C1c2ccccc2C(=O)N1Cc1ccc2c(c1)OCO2	0.1%	4.5%	-0.7%	8.7%
C/C=C(/C(=C/C)c1ccc(O)cc1)c1ccc(O)cc1	nt	15.8µM*	25.1µM*	7.8%
C/C(Cl)=C/Cn1c(SC(C)C)nc2c1c(=O)[nH]c(=O)n2C	7.94µM*	-1.4%	?	15.8µM*
COc1ccccc1NC(=O)CSc1nnc(-c2ccco2)n1Cc1ccco1	-2.7%	-1.3%	4.8%	-1.1%
NC(N)=[N+]1CCc2ccccc2C1	-2.1%	-4.2%	-1.6%	9.1%
CCOC(=O)c1oc2ccccc2c1NC(=O)c1ccccc1OC	2µM*	-4.9%	-8.6%	-2.5%
c1ccc2c(c1)Cc1cc3cc4c(cc3nc1-2)OCO4	?	-9.2%	nt	25.1µM*
O=C(NCc1ccccn1)C1COc2ccccc2O1 (configuration not stated)	10µM*	-2.5%	-1.4%	?
SMILES	CRE-bla Fsk	15-hLO-2 inh	ALOX15 inhib	ERK AVP block
CCOC(=O)c1c(NC(=O)c2nn(CC)cc2Br)sc(C)c1C	3.16µM*	5.0%[2.29 µM]	-24.6%	-11.8%
CCNCCCNCCCCNCCCNCC	?	47.9%	15.7%[25.6 µM]	3.1%
Cc1cccc(/N=C/c2c(O)[nH]c3ccccc23)n1	-7.7%	-6.0%	0.4%	-19.0%
COc1cc(OC)c(OC)cc1CNc1cc(C)ccc1OC	20.0%	-11.3%	-3.4%	25.1µM*
CC(C)NC[C@@H](O)COc1ccc(COCCOC(C)C)cc1	-19.0%	14.0%	-5.3%[25.6 µM]	-3.0%
O=C(c1oc2ccccc2c1CSCc1ccccc1)N1CCN(c2ncccn2)CC1	?	-7.3%	?	5.01µM*
C[C@@]12CCC(=O)C=C1CC[C@H]1[C@@H]2[C@@H](O)C[C@]2(C)[C@@H]1CC[C@@]2(O)C(=O)CO	-11.2%[7.6 µM]	-0.2%[11.4 µM]	12.9%[11.4 µM]	12.7%[11.5 µM]
O=C1NCCCc2c1oc1ccc(O)cc21	?	?	1.9%	-21.5%
Cc1cccc(Cn2cnc3c(nnn3Cc3ccccc3F)c2=O)c1	1.26µM*	-7.8%	2.7%	-1.9%
CCCCCCNc1c(C(=O)OCC)c(=O)[nH]c2ccccc12	3.98µM*	0.9%	-5.6%	-28.0%
CCCN1C(=O)c2cc(C(=O)O)ccc2C1O (configuration not stated)	-0.1%	-9.0%	20µM*	nt
CCOC(=O)c1c(C2COc3ccccc3O2)csc1N (configuration not stated)	25.2%	-0.2%	?	31.6µM*
C[Si](C)(c1ccc(C(=O)O)cc1)c1ccc(C(=O)O)cc1	0.7%[7.6 µM]	14.3%[11.4 µM]	-29.1%[11.4 µM]	17.4%[11.5 µM]
CCOc1ccccc1NC(=O)Cn1cnc2c(nnn2-c2cccc(OC)c2)c1=O	12.6µM*	nt	-20.4%	nt
N#C/C(C(=O)c1ccccc1)=C1/SC=C(N)N1c1ccccc1	-8.9%	?	15.8µM*	-25.0%
Cc1nc2cnc(N(C)C)nc2n(-c2ccccc2)c1=O	10µM*	-10.0%	0.4%	-25.5%
COC(=O)c1ccc(C)c(NS(=O)(=O)c2ccc(C)c([N+](=O)[O-])c2)c1	nt	-18.4%	nt	nt
COc1ccccc1CNC(=O)c1c(N)n(CCCN2CCOCC2)c2nc3ccccc3nc12	nt	28.6%	nt	nt
O=C1/C(=C/c2ccc(N3CCOCC3)o2)SC(=Nc2ccccc2)N1CCc1c[nH]c2ccccc12	nt	3.98µM*	nt	nt
Cc1cc(C)cc(N(CCC#N)C(=O)CSc2nc3nc(C)cc(C)n3n2)c1	6.31µM*	-6.4%	1.9%	-14.0%
CCOc1ccccc1CNC(=O)c1cc2occc2n1C	-2.2%	-25.2%	20µM*	20µM*
CSc1ccc2c(c1)N(CC[C@H]1CCCCN1C)c1ccccc1S2	-13.8%[17.1 µM]	20.0%[25.6 µM]	?	nt
CN(C)C(=O)c1ccc(-c2nc(N(C)C)c3ccccc3n2)cc1	7.94µM*	2.4%	-6.5%	-10.9%
CCSc1nc2ccccc2n1CC(=O)N1CCCCC1	10.6%	6.0%	1.0%	5.5%
CC(=O)NCCNc1ncncc1-c1ccc(N(C)C)cc1	-12.1%	-8.0%	12.6µM*	-19.9%
CCOC(OCC)P(=O)(O)CCCNCc1ccc(Cl)c(Cl)c1	-4.6%	12.4%	?	20.9%

Compound activity: PubChem BioAssay, National Center for Advancing Translational Sciences (NCATS)
